Consider 65 compounds from PubChem BioAssay AID504834 (National Center for Advancing Translational Sciences (NCATS), 2011).

Where “and” joins values, the source holds several entries; their conditions need not be identical. Equal entries are not always repeated. Hit rate of the full screen: of about 320,000 compounds, about 22,000 (6.9%) were called active. A call without a number means that no potency is given here. Not shown: some 27% with an inconclusive outcome. Calls come from the whole dose curve; as a rule, active = well fitted inhibition curve with a large enough effect; inconclusive = small, poorly fitted or top-dose-only effect, or another doubt; inactive = no such curve, though single readings can be large or run the other way. The sample as a whole holds a higher share of actives than the screen did. Some structures have more than one record in an assay (separate samples or runs), and their calls can disagree.
Potency is the fitted concentration of half-maximal effect.

The assay is described as follows: Primary qHTS for delayed death inhibitors of the malarial parasite plastid, 96 hour incubation. Conditions: P. falciparum luciferase reporter growth; series mostly up to 28.7 µM. The text has this:
The goal of this screen is to discover new antimalarial compounds that act by inhibiting the development of the apicoplast in the malarial parasite Plasmodium falciparum. The biochemical processes that make this organelle essential for erythrocytic stage parasites are not well understood. However, antibiotics such as azithromycin and tetracycline, which target the apicoplast translational machinery, have a potent antimalarial effect.
We have developed a cell-based assay that measures parasite growth based on the expression of an integrated copy of a firefly luciferase reporter. To detect small molecules that cause this "delayed death" phenotype, erythrocytes infected with the luciferase-expressing parasites were incubated with compounds for either one or two generations, corresponding to 48 and 96 hours, respectively. Compounds that inhibit parasite growth in the second generation, but not the first, should be enriched in antimalarials that target the apicoplast. Growth inhibition is detected by a decrease in luciferase activity.
Assay Provider: David Fidock and Eric Ekland, Columbia University
Keywords: NIH Roadmap, MLPCN, MLI, MLSMR, qHTS, NCGC, qHTS, malaria, luciferase, viability
Four microliters of infected erythrocytes (2% hematocrit, 0.05% parasitemia final concentration) in culture medium were dispensed and the plates incubated for 96 hours at 37 C in 5% CO2. Two microliters of luciferase detection reagent was added and luminescence was detected by a ViewLux (PerkinElmer) reader.
On the technique in general: In qHTS, concentration-response curves come from the screen itself.
For the compound `COc1ccc(C2CC(c3cccs3)=NN2c2ccc(F)cc2)cc1OC` (stereo not given), the Potency entry is “inactive”.
`CCOc1ccc(S(=O)(=O)N2CCN=C2Cc2ccccc2)cc1C`: the Potency entry was “inactive”.
As to `Cc1ccc(C(=O)NCC(=O)OCC(=O)NC2CCCCCCC2)cc1`, the Potency result is “inactive”.
With `COc1ccc(CCNC(=O)Cn2c(=O)n(CC3CCCO3)c(=O)c3ccccc32)cc1OC` (stereo not given), the Potency entry was “inactive”.
Turning to `COc1ccc(-n2nnnc2SCC(=O)Nc2ccccc2)cc1`, the Potency result is “inactive”.
As for `Cc1sc2nc(SCCO)n(-c3ccccc3)c(=O)c2c1C`, the Potency was 10.4 µM (active).
For `O=c1ccc2cc(S(=O)(=O)NCCCc3ccccc3)ccc2[nH]1`, the Potency result is “inactive”.
`CCOC(=O)C1=C(C)NC(=S)NC1c1cccs1` (stereo not given): the Potency result was “inactive”.
The same measure, in the same setting: then `CCn1ccnc1CN(C)C(=O)c1cc(COc2ccc(-n3cncn3)cc2)on1`, with “inactive”.
Consider `Cc1ccccc1CSCC(=O)NC(=O)NC(C)(C)C`, for which the Potency is 10.4 µM (active).
`COc1ccc(/C=C2\SC(=O)N(CCC(=O)NC3CCS(=O)(=O)C3)C2=O)cc1` (stereo not given): the Potency entry is “inactive”.
Consider `O=C(c1ccc(Oc2ccc(Cl)cc2)c([N+](=O)[O-])c1)N1CCCC1`, for which the Potency result is “inactive”.
Still for that read-out and setting: then `CCCc1nc2c(C)cc(-c3nc4ccccc4n3C)cc2n1Cc1ccc(-c2ccccc2C(=O)O)cc1`, with 1.51 µM (active); and `O=C(NCc1ccco1)/C(=C/c1cccc([N+](=O)[O-])c1)NC(=O)c1ccco1`, with “inactive”; and `Cc1ccc(NC(=O)CCCNC(=O)c2ccc(Cl)cc2)cc1S(=O)(=O)N1CCCCC1`, with “inactive”.
Same read-out and setting: then `CC(=O)Nc1ccc(C(=O)Nc2nc(-c3cc(C)n(Cc4ccccc4)c3C)cs2)cc1`, with 4.15 µM (active); and `O=C(CN(Cc1ccc(Br)cc1)S(=O)(=O)c1ccccc1)NCc1ccncc1`, with “inactive”.
As for `C/C(Cc1ccccc1)=N\NC(=O)CNC(=O)c1ccccc1Cl`, the Potency result was “inactive”.
As for `COc1ccc(C(=O)OCC(=O)Nc2cccc(C(C)=O)c2)cc1OC`, the Potency entry is “inactive”.
With `CN=C(NC#N)NCCSCc1nc[nH]c1C`, the Potency entry was “inactive and 13.5 µM (active)”.
Consider `CC1CN(C(=O)CCC(=O)NCc2cccnc2)c2ccccc2O1` (stereo not given), for which the Potency entry was “inactive”.
`CC(NC(=S)Nc1ccc(S(N)(=O)=O)cc1)c1ccc2c(c1)OCO2` (stereo not given): the Potency is 4.65 µM (active).
`Cc1nc2nc(C)c(CCC(=O)N3CCC4(CC3)OCCO4)c(C)n2n1`: the Potency was 11.7 µM (active).
For `O=C(CN1C(=O)c2cccc3cccc1c23)Nc1ccccc1`, the Potency result is “inactive”.
As for `O=C(CCc1nnc2ccc(NCc3ccccc3Cl)nn12)NCC1CCN(C2CCCC2)C1` (stereo not given), the Potency was 5.22 µM (active).
Still for that read-out and setting: then `COc1ccc(NC(=O)CN2C(=O)CSc3ccc(S(=O)(=O)N4CCC(C)CC4)cc32)cc1`, with “inactive”.
Still for that read-out and setting: then `Cn1nc(C(F)(F)F)c(C(=O)Nc2cccc(C(F)(F)F)c2)c1SCc1ccc(Cl)cc1`, with 2.62 µM (active); and `CCC1(CC)Cc2ccccc2-c2nc(CCl)[nH]c(=O)c21`, with “inactive”; and `CCN1C(=O)C(=O)N(CC(=O)Nc2cc(C)ccc2C)C1=O`, with “inactive”.
As for `O=C(NCc1cccnc1)c1cn(-c2ccccc2)nc1-c1cccs1`, the Potency result was “inactive”.
The same measure, in the same setting: then `Cc1nc(N)nc(SCc2ccc([N+](=O)[O-])cc2)c1N`, with “inactive”.
With `COc1cccc(N2CC(C(=O)NCc3n[nH]c(=O)c4ccccc34)CC2=O)c1` (stereo not given), the Potency result is “inactive”.
For `COc1ccc(CNc2cc(C)cc(C)c2)cc1OC`, the Potency result was “inactive”.
On to `Cc1nc2sc(C(=O)c3ccccc3)c(N)c2c2c1CCCC2`, for which the Potency entry is “inactive”.
In the case of `Cc1cccc(NC(=O)N2CCCCCC2)c1C`, the Potency entry is “inactive”.
As to `CCOC(=O)C1=C(COC(=O)[C@H](C)NS(=O)(=O)c2ccccc2F)NC(=O)NC1C` (stereo not given in full), the Potency entry was “inactive”.
Turning to `COc1cccc(-c2nn(-c3ccccc3)cc2/C=C(\C#N)C(=O)NCCCn2ccnc2)c1`, the Potency was 1.65 µM (active).
Consider `COc1cccc(C(=O)Nc2nnc(S(=O)(=O)N(C)c3ccccc3)s2)c1`, for which the Potency result was “inactive”.
Regarding `O=C(NCc1cccnc1)c1nc(-c2cccs2)no1`, the activity change, negative = inhibition is 112% [at 5.75 µM] (inactive).
As for `Cc1ccc(OCC(=O)Nc2ccc3oc(=O)ccc3c2)cc1C`, the Potency entry is “inactive”.
Consider `CCOC(=O)C1CCN(c2ncnc3c2oc2ccc(Br)cc23)CC1`, for which the Potency is 13.1 µM (active).
The same measure, in the same setting: then `COC(=O)c1cc(S(=O)(=O)N2CCC(C(N)=O)CC2)oc1C`, with “inactive”; and `Cc1[nH]c2ccccc2c1C(=O)CSCC(=O)O`, with “inactive”.
For `CCOC(=O)CNc1nc(Cl)nc(Nc2ccc(OC)cc2OC)n1`, the Potency result is “inactive”.
The same measure, in the same setting: then `O=C(Nc1ccc(S(=O)(=O)Nc2ncccn2)cc1)C12CC3CC(CC(C3)C1)C2`, with “inactive”; and `CC1(c2nnc(Cc3ccccc3)o2)CC(c2ccccc2F)=NO1` (stereo not given), with “inactive”; and `Cn1c(=O)c2c(nc(N3CCCCCC3)n2CC(=O)c2ccc(Br)cc2)n(C)c1=O`, with “inactive”.
On to `COc1ccc(F)cc1S(=O)(=O)NCC(c1ccc2c(c1)OCO2)N1CCN(C)CC1` (stereo not given), for which the Potency result is “inactive”.
For the compound `COc1ccccc1CCC(=O)NNC(=O)c1ccncc1`, the Potency entry was “inactive”.
As for `Cn1ccc(=Nc2ccc(NC(=O)c3ccc(N=c4ccn(C)c5ccc([N+](=O)[O-])cc45)cc3)cc2)cc1`, the Potency was 0.165 µM (active).
On the same count and under the same terms, the entry for `COc1ccccc1Cn1c(=S)[nH]c2cc(C(=O)N3CCN(C)CC3)ccc2c1=O` is “inactive”; for `CCN1CCN(c2ccc(NC(=O)c3cnccn3)cc2)CC1` it is “inactive”; for `CCOc1ccc(NC(=O)CN(C)C(=O)CCSc2ccc(F)cc2)cc1OCC` it is “inactive”.
In the case of `O=C(CN1CCCCC1)NC(=O)Nc1ccccc1F`, the Potency result was “inactive”.
For the compound `COc1cccc(NC(=S)NCCCN2CCOCC2)c1`, the Potency result is “inactive”.
Same read-out and setting: then `CC1CC(NC(=O)/C(C#N)=C/c2ccc[nH]2)CC(C)(C)C1` (stereo not given), with 3.29 µM (active).
The same measure, in the same setting: the entry for `O=C(O)c1cccc(S(=O)(=O)N2CC=C(c3ccccc3)CC2)c1` is “inactive”; for `OC(COc1ccc(Br)cc1)CN1CCCC1` (stereo not given) it is “inactive”.
Turning to `O=C(c1ccc(NS(=O)(=O)c2ccc3[nH]c(=O)[nH]c3c2)cc1)N1CCCCC1`, the Potency entry was “inactive”.
`Cc1ccc(C(=O)N/C(=C\c2cn(S(=O)(=O)N(C)C)c3ccccc23)C(=O)N2CCCC2)cc1`: the Potency entry is “inactive”.
`CCc1noc(C)c1C(=O)Nc1nc(-c2ccccc2)cs1`: the Potency result was “inactive”.
Regarding `Cc1nc2cc3c(cc2s1)OCO3`, the Potency entry is “inactive”.
Still for that read-out and setting: then `CCc1ccc(C(CNc2nc(C(F)(F)F)nc3ccccc23)N(C)C)cc1` (stereo not given), with 11.7 µM (active).
On the same count and under the same terms, then `COc1cc(C(=O)N[C@@H](C)C(=O)NCc2ccco2)cc(OC)c1OC`, with “inactive”; and `Nc1nnn(CC(=O)N/N=C/c2ccccc2)n1`, with “inactive”.
